Assay [1] in a line: inhibitors of TNFa-induced NFkB p65 translocation, primary screen, imaging, HUVEC, MLSMR starter and 10KST1 sets (AID 438;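 active = inhibition above 20% together with a positive visual image hit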;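 note: compound added about 3h40 before a 20 min TNFalpha stimulation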;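 for inhibition: signal is the nuclear over cytoplasmic p65 intensity ratio per well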). Particulars: HUVEC TNFa-induced p65 nuclear translocation; cell count: measured here: nuclei count (cytotoxicity indicator), at 2.08 µM; inhibition: at 2 µM, stronger effect = higher value, 0% TNFa-plus-vehicle, 100% no-TNFa wells.
The nature of assay [2]: reduction of polyQ htt aggregates in cells – imaging, exon1htt(103Q)mCFP cells, high-content imaging, primary screen (AID 483;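 active = visual image review flags a hit and inhibition of aggregation exceeds 20%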;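 note: compound exposure lasted 3 days before fixation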;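 for nuclei count: percent of the per-plate median nuclei count of sample wells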). To be noted: exon1htt(103Q)mCFP cell line, aggregate imaging, at 2 µM; inhibition of aggregation: stronger effect = higher value; nuclei count: measured here: cell count, toxicity.
Assay [3] in a line: endothelial E-selectin expression blockers – imaging, HUVEC, immunofluorescence, MLSMR starter and 10KST1 sets, primary screen (AID 487;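 active = visually confirmed hit in the image check and inhibition above 20%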;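 for inhibition: signal is fraction of cell area covered by stained E-selectin grains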;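 for nuclei count: 100% = median nuclei count of all wells on the same plate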). Particulars: HUVEC TNFalpha-induced E-selectin immunofluorescence imaging, at 2 µM; inhibition: stronger effect = higher value; nuclei count: measured here: cell number, toxicity.
Assay [4] deals with Voltage-gated potassium channel subunit beta-2 (Rattus norvegicus) (UniProt P62483). The assay is described as follows: inhibitors of rat Kvbeta2 reductase activity – biochemical, NADPH fluorescence, primary screen (AID 622;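 active = fluorescence slope higher than the sample average by over 3 SD, cut at about -0.22 in these data, passing the limit was not always enough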;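 note: slope of raw intensity against log time taken from 70 to 1610 s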). Particulars: recombinant KvBeta, 4-cyanobenzaldehyde reduction, at 10 µM, stronger effect = higher value.
The target is the same in assay [5]. The assay is described as follows: enhancers of rat Kvbeta2 NADPH turnover – biochemical, NADPH fluorescence, primary screen (AID 623;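 active = NADPH fluorescence slope more negative than the mean of all samples by about 3 SD, 99.7% confidence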;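 note: fluorescence intensity change per second fitted from 20 to 320 s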). Particulars: Recombinant KvBeta, NADPH fluorescence decrease slope, 10 min; at 10 µM; stronger effect = lower value.
Assay [6] addresses Alpha-2C adrenergic receptor (Homo sapiens) (UniProt P18825). The assay is described as follows: compounds altering alpha2C-coupled GIRK flux – cell-based, HEK293 alpha2C/GIRK1/2, thallium flux, primary screen (AID 624;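 active = fluorescence slope after compound addition differing from the mean of all screened samples at 99.7% confidence, in either direction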;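 note: slope of fluorescence ratio to pre-addition baseline per second over 15 to 24 s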). To be noted: thallium flux BTC fluorescence, at 10 µM, actives lie on both sides.
Assay [7] in a line: blockers of RIG-like receptor reporter activation – cell-based, Sendai virus stimulus, luciferase, 10K MLSCN set, TLR/RLR signaling modifier project, primary screen (AID 602276).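 Note: firefly luciferase from ISG56 promoter only with Renilla not read in this screen; 0% = Sendai virus plus DMSO and 100% = medium plus DMSO without virus.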 Particulars: HEK293 RL24 IRF3 luciferase reporter, at 10 µM, stronger effect = higher value.
Assay [8] can be described thus: TLR3 IRF3 reporter activation blockers – cell-based, poly I:C stimulus, luciferase, 10K MLSCN set, primary screen (AID 602277;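 active = inhibition of the reporter signal at or above 50%; inactive = inhibition below 50%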). Particulars: HEK293-TLR3 RL24 IRF3 luciferase reporter, at 10 µM, stronger effect = higher value.

The text below walks through data of PubChem BioAssay.

Each structure is given as a SMILES string. Active and inactive are the calls of the source.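 Rule for the calls, unless noted: active = inhibition at or above 50% at 10 µM; inactive = inhibition below 50%.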

Chain of Alpha-2C adrenergic receptor (Homo sapiens) (P18825 whole entry, looked up): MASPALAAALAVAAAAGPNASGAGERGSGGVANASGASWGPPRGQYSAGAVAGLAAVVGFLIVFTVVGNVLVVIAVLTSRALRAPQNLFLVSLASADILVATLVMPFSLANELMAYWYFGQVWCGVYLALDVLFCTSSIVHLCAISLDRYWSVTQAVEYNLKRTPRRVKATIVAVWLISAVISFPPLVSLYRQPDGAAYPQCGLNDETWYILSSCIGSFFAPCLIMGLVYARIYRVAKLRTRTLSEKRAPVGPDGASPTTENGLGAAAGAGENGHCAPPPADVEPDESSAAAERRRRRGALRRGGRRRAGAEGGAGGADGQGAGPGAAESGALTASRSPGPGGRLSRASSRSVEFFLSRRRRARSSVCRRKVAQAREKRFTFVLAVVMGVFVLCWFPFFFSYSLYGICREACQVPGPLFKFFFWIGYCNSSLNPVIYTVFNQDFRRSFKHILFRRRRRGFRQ
Chain of Voltage-gated potassium channel subunit beta-2 (Rattus norvegicus) (P62483 whole entry, looked up): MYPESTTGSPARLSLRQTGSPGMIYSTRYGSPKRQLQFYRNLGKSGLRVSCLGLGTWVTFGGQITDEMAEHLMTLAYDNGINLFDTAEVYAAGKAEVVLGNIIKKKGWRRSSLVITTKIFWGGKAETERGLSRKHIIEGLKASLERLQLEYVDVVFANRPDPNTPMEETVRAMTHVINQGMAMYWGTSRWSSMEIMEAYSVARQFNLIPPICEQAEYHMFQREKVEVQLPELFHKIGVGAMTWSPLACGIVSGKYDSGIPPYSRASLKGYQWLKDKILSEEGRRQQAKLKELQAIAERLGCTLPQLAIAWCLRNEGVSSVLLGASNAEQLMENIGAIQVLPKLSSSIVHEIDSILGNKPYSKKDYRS

For the molecule `CCOC(=O)C1CCCN(c2c(N3CCN(c4ccccn4)CC3)c(=O)c2=O)C1` (centres undefined), the cell count in assay [1] stood at 631. Further, the inhibition in assay [1] was 6.9% (inactive); in assay [3] it was -5.4% (inactive); in assay [7], 3.88% (inactive); in assay [8], 27.8% (inactive). Also, in assay [2], the inhibition of aggregation was 11.3% (inactive). Further, the nuclei count in assay [2] amounted to 98.8%; in assay [3], 132%. Further, the fluorescence slope in assay [4] was -0.503 (inactive). The NADPH fluorescence slope in assay [5] is -3.5e-05 (inactive). For the same molecule, the slope in assay [6] was 0.00587 (inactive).

As for `COc1cc(CN2CCN(C(=O)CC(C)C)CC2)cc(OC)c1O`, in assay [1], the cell count stood at 642. The inhibition was -11% (inactive) in assay [1], -52.5% (inactive) in assay [3], 5.89% (inactive) in assay [7] and 16% (inactive) in assay [8]. Further, the inhibition of aggregation in assay [2] was -4.6% (inactive). Also, the nuclei count was found to be 99.7% in assay [2] and 90.3% in assay [3]. Moreover, in assay [4], the fluorescence slope was -0.583 (inactive). Further, the NADPH fluorescence slope in assay [5] was -2.8e-05 (inactive). In assay [6], the slope was 0.00548 (inactive).

As for `CCN(CC)S(=O)(=O)c1ccc2oc(SCc3ccc(F)cc3)nc2c1`, the cell count in assay [1] amounted to 707. Besides, the inhibition in assay [1] is -9.4% (inactive); in assay [3], -6.6% (inactive); in assay [7], 1.12% (inactive); in assay [8] it was -39.5% (inactive). For the same molecule, in assay [2], the inhibition of aggregation is 6.8% (inactive). In addition, the nuclei count in assay [2] was 104%; in assay [3], 110%. In addition, the fluorescence slope in assay [4] was -0.604 (inactive). The NADPH fluorescence slope in assay [5] is -6.8e-05 (inactive). Further, the slope in assay [6] was 0.00777 (inactive).

With `COC(=O)c1cccc(NC(=O)CSc2nnc(COc3ccc(C#N)cc3)n2-c2ccccc2)c1`, the cell count in assay [1] was 599. The inhibition was 3.7% (inactive) in assay [1], -64.7% (inactive) in assay [3], -22% (inactive) in assay [7] and -18.5% (inactive) in assay [8]. The inhibition of aggregation in assay [2] was -5.1% (inactive). Besides, the nuclei count in assay [2] came to 91.2%; in assay [3] it was 120%. In addition, the fluorescence slope in assay [4] is -0.586 (inactive). Further, the NADPH fluorescence slope in assay [5] is 4.9e-05 (inactive). Moreover, the slope in assay [6] is 0.00802 (inactive).

Consider `Cc1cccc(NC(=O)c2ccccc2O)c1C`, for which the cell count in assay [1] was 497. The inhibition in assay [1] is 4.9% (inactive); in assay [3], -5.3% (inactive); in assay [7] it was -45.5% (inactive); in assay [8], -93.4% (inactive). In addition, the inhibition of aggregation in assay [2] was -10% (inactive). Further, the nuclei count in assay [2] turned out to be 98.2%; in assay [3], 122%. Moreover, the fluorescence slope in assay [4] is -0.482 (inactive). In addition, the NADPH fluorescence slope in assay [5] was -2.8e-05 (inactive). Also, the slope in assay [6] was 0.00603 (inactive).

Regarding `O=c1[nH]c(=O)n(C2CCCCCC2)c(O)c1C=NCc1ccc(F)cc1`, the cell count in assay [1] came out at 666. Besides, the inhibition in assay [1] was 5% (inactive); in assay [3] it was 3% (inactive); in assay [7], 14.6% (inactive); in assay [8], 26.9% (inactive). In assay [2], the inhibition of aggregation was 0.1% (inactive). Also, the nuclei count in assay [2] turned out to be 109%; in assay [3], 110%. Besides, the fluorescence slope in assay [4] is -0.321 (inactive). Moreover, the NADPH fluorescence slope in assay [5] is 3.1e-05 (inactive). Further, in assay [6], the slope was 0.00576 (inactive).

Take `O=C(NCC1COc2ccccc2O1)C1CCCN(S(=O)(=O)c2cnc[nH]2)C1` (centres undefined): the cell count in assay [1] turned out to be 617. In addition, the inhibition in assay [1] is 7.3% (inactive); in assay [3], -63.3% (inactive); in assay [7], 4.57% (inactive); in assay [8], 24.5% (inactive). The inhibition of aggregation in assay [2] was -15.6% (inactive). For the same molecule, the nuclei count in assay [2] worked out at 100%; in assay [3] it was 124%. Also, the fluorescence slope in assay [4] was -0.501 (inactive). Besides, the NADPH fluorescence slope in assay [5] was -2e-05 (inactive). Besides, the slope in assay [6] is 0.00703 (inactive).

In the case of `c1ccc(CCNc2ccc3nncn3n2)cc1`, the cell count in assay [1] came out at 593. Also, the inhibition in assay [1] was 5.8% (inactive); in assay [3], -9.2% (inactive); in assay [7] it was 6.01% (inactive); in assay [8] it was 12.8% (inactive). Besides, the inhibition of aggregation in assay [2] was -3.1% (inactive). Also, the nuclei count in assay [2] came to 106%; in assay [3] it was 121%. Moreover, the fluorescence slope in assay [4] was -0.501 (inactive). In assay [5], the NADPH fluorescence slope was -2.4e-05 (inactive). The slope in assay [6] was 0.00573 (inactive).

With `O=C(c1cc(-c2cccc(O)c2)on1)N1CCN(C(c2ccccc2)c2ccccc2)CC1`, in assay [1], the cell count was found to be 787. The inhibition in assay [1] is 3.2% (inactive); in assay [3] it was -70.7% (inactive); in assay [7], 11% (inactive); in assay [8], 25.8% (inactive). Moreover, the inhibition of aggregation in assay [2] was -5.2% (inactive). Moreover, the values for the nuclei count in assay [2] and in assay [3] were 96.8% and 116%, respectively. Further, the fluorescence slope in assay [4] is -0.601 (inactive). Also, in assay [5], the NADPH fluorescence slope is -3.2e-05 (inactive). The slope in assay [6] is 0.00689 (inactive).

On to `COc1ccccc1CC1(C)NC(=O)N(CC(=O)Nc2cc(C)on2)C1=O` (centres undefined), for which the cell count in assay [1] was found to be 471. Also, the inhibition in assay [1] is -14.8% (inactive); in assay [3], -28.8% (inactive); in assay [7], 9.53% (inactive); in assay [8], 16.4% (inactive). In addition, the inhibition of aggregation in assay [2] was 14.1% (inactive). Moreover, the nuclei count in assay [2] stood at 88.8%; in assay [3], 158%. Moreover, the fluorescence slope in assay [4] is -0.598 (inactive). For the same molecule, the NADPH fluorescence slope in assay [5] is -2.5e-05 (inactive). For the same molecule, in assay [6], the slope was 0.006 (inactive).

On to `COc1ccc(CCn2c(-c3ccco3)nc3nc4ccccc4nc32)cc1`, for which, in assay [1], the cell count is 806. Besides, the inhibition in assay [1] was -5.6% (inactive); in assay [3] it was -25.4% (inactive); in assay [7], 18.8% (inactive); in assay [8], -6.71% (inactive). Further, the inhibition of aggregation in assay [2] was -7.3% (inactive). The nuclei count was 101% in assay [2] and 115% in assay [3]. In addition, in assay [4], the fluorescence slope was -0.445 (inactive). Further, the NADPH fluorescence slope in assay [5] is -3.4e-05 (inactive). Also, the slope in assay [6] was 0.00679 (inactive).

For `O=C(O)c1ccc(-c2ccc(O)c(F)c2)cc1`, the cell count in assay [1] was 677. For the same molecule, the inhibition in assay [1] is 1.3% (inactive); in assay [3], -11.2% (inactive); in assay [7], -3.64% (inactive); in assay [8] it was 17.3% (inactive). In addition, the inhibition of aggregation in assay [2] is 11% (inactive). In addition, the nuclei count in assay [2] was 89.9%; in assay [3], 104%. Moreover, in assay [4], the fluorescence slope was -0.59 (inactive). Besides, in assay [5], the NADPH fluorescence slope is -4.3e-05 (inactive). For the same molecule, in assay [6], the slope was 0.0076 (inactive).

For the molecule `c1ccc(Cc2ccc(OCCn3cncn3)cc2)cc1`, the cell count in assay [1] is 755. Also, the inhibition in assay [1] is -5.6% (inactive); in assay [3] it was -68.7% (inactive); in assay [7], -18.4% (inactive); in assay [8], -0.13% (inactive). Moreover, in assay [2], the inhibition of aggregation was -15.5% (inactive). Moreover, the nuclei count stood at 102% in assay [2] and 108% in assay [3]. For the same molecule, the fluorescence slope in assay [4] was -0.477 (inactive). Further, the NADPH fluorescence slope in assay [5] was 1.2e-05 (inactive). Further, the slope in assay [6] was 0.00592 (inactive).

For `COC(=O)CSC1=C(C#N)C(c2ccccc2)CC(=O)N1` (centres undefined), the cell count in assay [1] worked out at 317. The inhibition in assay [1] was 1.5% (inactive); in assay [3], 7.2% (inactive); in assay [7] it was 25.3% (inactive); in assay [8], 21.9% (inactive). In addition, the inhibition of aggregation in assay [2] is -2.2% (inactive). Further, the nuclei count came to 89.5% in assay [2] and 86.9% in assay [3]. Moreover, the fluorescence slope in assay [4] was -0.372 (inactive). Also, the NADPH fluorescence slope in assay [5] was -1.7e-05 (inactive). Besides, the slope in assay [6] was 0.00515 (inactive).
